Among the data in publication PMC7826789 (International Journal of Molecular Sciences, 2021) are Kinases covered values, retold here.

`COc1cc(N2CCN(C)CC2)ccc1Nc1ncc2c(n1)N(C)c1ccccc1C(=O)N2` [XMD8-87]: the Kinases covered entry in the assay on PTK6 was “PTK6”.
As to `CCCc1cc(N2CCCN(C)CC2)nc2sc3c(N)ncnc3c12` [BI00604564], the Kinases covered entry in the assay on RIOK2 was “RIOK2”.
The same measure, in the same setting: the same measure for `Cc1cc(NC(=O)c2cccc(NC(=O)/C=C/CN(C)C)c2)ccc1Nc1nccc(-c2cccnc2)n1` [JNK-IN-7]: “RIOK2”.
Consider `CC1=C(C(=O)Nc2ccc3[nH]ncc3c2)C(c2ccc(Cl)c(Cl)c2)CC(=O)N1` (stereo not shown) [GSK299115A], for which the Kinases covered entry in the assay on ROCK1 is listed as “ROCK1”.
For `CCn1c(-c2nonc2N)nc2cncc(CNC3CCNCC3)c21` [SB-747651A], the Kinases covered entry in the assay with ROCK2 was “ROCK2”.
Same read-out and setting: the same measure for `CCn1c(-c2nonc2N)nc2cncc(C(=O)N3CC[C@H](N)C3)c21.Cl` [SB-772077-B]: “ROCK2”.
As for `COc1cc(Nc2cnc(C#N)c(O[C@H](C)CN(C)C)n2)ncc1-c1cnn(C)c1` [CCT244747], in the assay on RPS6KA1, the Kinases covered entry is given as “RPS6KA1”.
